Bioassay records deposited in PubChem by National Center for Advancing Translational Sciences (NCATS).
A selection: hits, their analogues and other compounds. The true share with any hit is near 10%.
G9a inh: inhibitors of human histone lysine methyltransferase G9a; Q96KQ7; G9a H3K9 monomethylation, AlphaScreen, 2 h; Potency, µM (highest dose often 102 µM), for the others: at the top dose activity, negative = inhibition, actives largely listed as inhibitors; 8.8% of 350,000 active; also: potency is read from the fitted curve at half-maximal effect; % is scaled to controls: 0 for no effect and ±100 for the full control effect; nearly all actives have a fitted effect of over 75% in size
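AlphaScreen detection with an anti-monomethyl H3K9 antibody quantified product after a 2 h room-temperature reaction containing 500 nM biotinylated H3K9 peptide, 20 µM SAM and 20 nM enzyme, which had been preincubated 15 min with compound.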
Six1-Eya2 inh: Six1/Eya2 interaction inhibition; activity change, % (test concentration not listed); Q15475+O00167; 0.56% of 360,000 active; AID 651725; AlphaScreen GST-Six1/His-Eya2 binding, biochemical; hits give low values; in the data active = activity change below about -65%; inconclusive = mostly about -30% to -63%; also: % is scaled to controls: 0 for no effect and ±100 for the full control effect
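GST-Six1 + His-Eya2 (5X stock: 250/500 nM); Tris pH 8.0, 300 mM NaCl, 0.05% BSA, 0.02% Tween 20; GSH donor/Ni acceptor beads; 1 h 37 °C dark; AlphaScreen readout.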
BAZ2B inh: blocks human BAZ2B; Q9UIF8; AlphaScreen BAZ2B-H3K14Ac peptide displacement; Potency, µM (doses to about 114 µM), without a hit: at the top dose activity change, negative = inhibition, actives largely listed as inhibitors; 4.4% of 360,000 active; AID 504333; also: potency is read from the fitted curve at half-maximal effect; % is scaled to controls: 0 for no effect and ±100 for the full control effect; nearly all actives have a fitted effect of over 60% in size
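In this displacement format the biotinylated H3(5-23) peptide acetylated at Lys14 serves as ligand at 50 nM, with BAZ2B at 50 nM in PBS pH 7.4 containing 0.01% Tween-20. Donor and acceptor beads are 10 ug/mL final.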
JMJD2A Tudor inh: blocks the human JMJD2A Tudor domain; O75164; AlphaScreen JMJD2A-Tudor / H3K4me3 peptide binding; Potency, µM (doses to about 114 µM), for the others: at the highest dose activity change, negative = inhibition, actives largely listed as inhibitors; 4.4% of 390,000 active; also: potency is read from the fitted curve at half-maximal effect; % is scaled to controls: 0 for no effect and ±100 for the full control effect; nearly all actives have a fitted effect of over 50% in size
HP1b chromo inh: blocks HP1-beta chromodomain binding to methylated histone tails; P83916; 0.56% of 390,000 active; Potency, µM (titrated, usually from 114 µM), for the others: top-dose activity change, negative = inhibition, actives largely listed as inhibitors; AID 540317; AlphaScreen HP1-beta / biotin-H3K9me3 peptide binding; also: potency is read from the fitted curve at half-maximal effect; nearly all actives have a fitted effect of over 70% in size
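Compound inhibition of the preformed complex between 50 nM HP1-beta and 50 nM biotinylated H3K9me3 peptide was read by AlphaScreen. Buffer was PBS pH 7.4 with 0.01% Tween-20. Incubations ran 30 min at room temperature, with 10 ug/mL donor/acceptor beads.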
CtBP-E1A blk: CtBP/E1A binding inhibition | AlphaScreen GST-E1A/His-CtBP binding, 1536-well; hits give low values | AID 651724 | 0.49% of 340,000 active | activity change, % (concentration not given with the values); in the data active = activity change below about -65%; inconclusive = mostly about -30% to -63%; also: % is scaled to controls: 0 for no effect and ±100 for the full control effect
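In 5 uL wells, 23 nL compound meets equimolar GST-E1A and His-CtBP (5X stock 125 nM each) for 2 h, 37 °C. Beads (5X, 50 ug/mL) then 1 h, 37 °C, dark.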
* hit, by the source's call; ? = inconclusive; nt = not tested or not shown; [ ] = remark or other dose. Unless noted, calls follow the shape of the dose curve; as a rule, active = well fitted inhibition curve with a large enough effect; inconclusive = small, poorly fitted or top-dose-only effect; inactive = no such curve, though single readings can be large or run the other way.

SMILES	G9a inh	Six1-Eya2 inh	BAZ2B inh	JMJD2A Tudor inh	HP1b chromo inh	CtBP-E1A blk
Cc1ccc(C(=O)c2oc3ccc(Cl)cc3c2NC(=O)CN2CCN(C)CC2)cc1	79.4µM*	-18.3	25.1µM*	?	-8.6%[57 µM]	nt
O=C(c1noc2c1CCCC2)N1CCc2c([nH]c3ccccc23)C1c1ccccn1 (stereo not drawn)	50.1µM*	-12.9	?	?	?	-1.7
CCOC(=O)C(=CNNc1c(C)csc1C(=O)OC)C(=O)OCC	8.91µM*	-1.1	-22.5%	-19.8%	43.0%	-2.2
Nc1nc(SCC(=O)N2N=C3/C(=C/c4ccco4)CCCC3C2c2ccco2)n[nH]1 (stereo not drawn)	?	-22.0	50.1µM*	-32.9%	-8.0%	-14.8
O=C(OC1CC2CC1[C@H]1CCCCN1C2=O)N1CCCCC1 (stereo partly drawn)	nt	-3.4	nt	nt	nt	5.0
C[C@@H]1NC(=O)c2cc([N+](=O)[O-])cc(I)c2OCC[C@@H](C(=O)NC(CC(=O)O)C(N)=O)NC(=O)[C@H](CCC(=O)O)NC1=O (stereo partly drawn)	35.5µM*	0.6	-27.4%	?	0.0%	-8.5
O=C(CSc1nc2ccccc2c(=O)n1-c1ccccc1)N1CCC1	-5.2%	-6.1	-17.8%	-10.2%	31.8%	nt
COc1cc(C(=S)N2CCOCC2)cc(OC)c1OC(=O)Cc1ccc(F)cc1	3.16µM*	-8.0	?	79.4µM*	?	1.5
CCCCCCOc1cccc(N)c1	?	-0.6	-36.5%	-33.8%	5.4%	7.2
CNC(=O)N(O)C1N(C)C(=O)N(CC(=O)OC)C1(C)C (stereo not drawn)	-38.3%[59 µM]	1.7	9.2%	15.8µM*	13.0%	-2.4
Cc1ccc(CNC(=O)CSc2ncc(S(=O)(=O)c3ccc(C)c(Cl)c3)c(=O)[nH]2)cc1	4.2%[59 µM]	nt	-0.7%	-8.0%	13.6%[57 µM]	nt
Cc1ncc(CO)c2c1Oc1nc(-c3ccccc3)nc(SCC(=O)Nc3cccc(O)c3)c1C2	0.7%	-15.0	-18.0%	-18.2%	48.6%	nt
O=C(O)c1ccc(S(=O)(=O)N(Cl)Cl)cc1	-10.7%[2.33 µM]	nt	nt	nt	nt	nt
O=C(c1ccccc1-c1ncc[nH]1)N1CCc2c([nH]c3ccccc23)C1c1ccccn1 (stereo not drawn)	nt	-10.2	28.2µM*	?	-25.0%	?
O=C(c1ccccc1)c1cccc2ccccc12	nt	12.1	nt	125.9%	114.0%	53.6
CCOC(=O)N1CCN(C(=O)c2ccc3c(=O)n(-c4ccc(OC)cc4OC)c(=S)[nH]c3c2)CC1	?	2.4	3.6%	-33.0%	73.2%	5.4
Cc1nnc2ccc(-c3ccc(NC(=O)c4ccco4)cc3)nn12	35.5µM*	-5.0	-19.9%	-4.6%	14.5%	-11.0
S=c1[nH]nc(-c2ccncc2)n1/N=C/C=C/c1ccco1	-137.5%	-11.3	50.1µM*	8.91µM*	-15.0%	-1.0
C=CCOc1c(Br)cc(CNn2c(C)n[nH]c2=S)cc1OCC	15.8µM*	-3.9	-32.5%	?	23.2%	3.4
Oc1ccc(-c2csc(-c3cccnc3)n2)c(O)c1	-4.6%	-19.9	nt	-23.8%	21.8%	2.3
COc1ccc(S(=O)(=O)Nc2cc(C(C)C)c(O)cc2C)cc1	-27.2%[12.7 µM]	4.2	-0.7%	-15.1%	9.9%	-0.1
CN(Cc1ccco1)c1cc(-c2ccoc2)ncn1	-23.8%[0.501 µM]	nt	nt	nt	nt	nt
COc1ccc(NC2CCCN(C(=O)c3cc(CC(C)C)nc(N)n3)C2)cc1 (stereo not drawn)	44.7µM*	-5.2	-30.2%	-21.5%	16.5%	1.0
O=C(c1ccccc1[N+](=O)[O-])N1CCN(c2ccc(N3CCOCC3)nn2)CC1	-8.2%	1.4	-4.9%	-10.3%	18.4%	11.8
Nc1ccc(S(=O)(=O)c2cccc(N)c2)cc1	-1.9%[59 µM]	-1.7	-3.1%	-15.4%	17.1%	0.3
SMILES	G9a inh	Six1-Eya2 inh	BAZ2B inh	JMJD2A Tudor inh	HP1b chromo inh	CtBP-E1A blk
CSCc1c(C(=O)OCC(=O)c2ccc[nH]2)oc2ccccc12	25.1µM*	-9.5	-10.9%	-25.5%	6.6%	-27.3
COc1cc(NC(C)CCc2ccccc2)cc(OC)c1OC (stereo not drawn)	nt	-21.1	?	44.7µM*	?	-6.5
O=C(N/N=C/c1cccnc1)c1ccc(NC(=O)c2cccc(Cl)c2)cc1	31.6µM*	2.9	-25.2%	-30.3%	?	-1.4
COc1ccccc1-c1nnc(C2CCN(S(=O)(=O)c3ccc(CC(C)C)cc3)CC2)o1	1.6%[59 µM]	nt	-11.8%	-23.5%	22.7%	nt
O=C(O)c1ccc(CNc2ccccc2C(=O)O)cc1	?	-9.3	?	56.2µM*	7.6%	-0.6
O=C(c1cccs1)N1CCc2c([nH]c3ccccc23)C1c1ccccn1 (stereo not drawn)	44.7µM*	-9.4	?	?	-1.4%	-27.9
C#CCOCCOCCOCCNc1nc(N2CCN(C(=O)[C@H](CCCCN)n3cc([C@@H](N)C(C)CC)nn3)CC2)nc(N2CCN(C(=O)[C@H](CCCCN)n3cc([C@@H](N)CC(C)C)nn3)CC2)n1 (stereo partly drawn)	?	-24.7	70.8µM*	?	22.6%	-13.4
COc1cc(/C=C/C(=O)c2ccc(C)c([N+](=O)[O-])c2)cc(OC)c1O	44.7µM*	0.7	-24.8%	-26.4%	-0.5%	8.5
CCc1ccc(N(C(C)=O)c2nc(CCl)cs2)cc1	17.8µM*	-2.9	-22.7%	-7.0%	45.0%	1.2
COc1ccc2nc(Nc3nc(C)c(C(C)=O)s3)sc2c1	-15.0%[59 µM]	-0.6	29.9%	7.1%[57.1 µM]	12.2%	-11.4
Cc1cc(N2C(=O)c3ccccc3C2=O)n[nH]1	nt	nt	nt	-3.4%	nt	nt
c1cn(CCCNc2ncnc3sc4c(c23)CCC4)cn1	3.8%	-16.2	12.6%	-22.6%	10.5%	-3.0
O=C(COC(=O)c1ccc(Cl)nc1)Nc1cc(S(=O)(=O)N2CCCCC2)ccc1Cl	12.6%	-2.2	-6.6%	-30.2%	0.0%	-2.1
CCOC(=O)c1sc2nc3c(SCC(=O)O)cc(C(=O)c4cc(F)ccc4O)cn3c(=O)c2c1C	79.4µM*	-8.1	35.5µM*	39.8µM*	?	-1.0
S=C(c1ccc(-c2ccccc2)cc1)N1CCOCC1	39.8µM*	-9.8	-1.0%	-24.7%	-10.7%	-9.4
C/C(=N\NC(=O)CNc1cccc(C(F)(F)F)c1)c1ccc(Br)cc1	-43.1%[59 µM]	-13.7	-7.9%	2.1%	22.0%	-2.0
Cc1ccc(C(=O)NCCc2ccc(S(N)(=O)=O)cc2)cc1-n1cnc2cccnc21	?	nt	-20.7%	5.9%	31.8%	nt
O=c1c2ccccc2nc(SCc2cn3ccsc3n2)n1-c1ccccc1	10µM*	-8.9	?	?	2.5%	-6.8
O=C(NNC(=S)Nc1ccc(F)cc1)c1cccc([N+](=O)[O-])c1	44.7µM*	9.9	-3.9%	-20.3%	-4.1%	-12.9
